Data as given in PubChem BioAssay (NCI).
Several values for one entry are separate records, joined by “and”; a condition that tells them apart may be missing. Equal entries are not always repeated. This is part of a sample that, as a whole, favours compounds with a hit. Of some 83,000 tested, about 20% had one in any assay.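 Assay: single dose, 48 h. Readout: percent growth (0 = no net growth; negative = cell death). Active: <10.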 Activity calls are given as the source filed them.

System: PC-3 prostate
Test: NCI-60 one-dose screen, 48 h (100 = growth as untreated, 0 = no growth, -100 = all killed)
Settings: 10 µM
Method: Growth inhibition of the PC-3 human tumor cell line is measured as a screen for anti-cancer activity. Cells are grown in 96 well plates and exposed to the test compound for 48 hours. Compounds are tested at a single concentration, which is 10^-5 M for most compounds. The reported endpoint is percent growth (GI% or GIPRCNT), where numbers from 0 - 100% represent growth inhibition, and numbers from -100% - 0 represent cell death. For example, a value of 40 represents 60% growth inhibition. A value of 0 means no net growth occurred over the course of the experiment. A value of -40 indicates 40% of cells at the beginning of the experiment died by the end of the experiment. A value of -100 means all cells are dead at the end of the experiment.
NCI-60 Human Tumor Cell Lines Screen was performed using the standard one-dose NCI protocol, which is described in more detail at https://dtp.cancer.gov/discovery_development/nci-60/default.htm.
Compounds with GIPRCNT values below 10 were considered active. Activity score was based on GIPRCNT using the following formula: […]
Score is 0 for GIPRCNT values of 100 or above, 50 for GIPRCNT values of 0, and 100 for GIPRCNT values of -100.

Structure (SMILES)	growth
CCN(Cc1ccccc1)c1ccc(/C=C2\COc3ccccc3C2=O)cc1	87.1% (inactive)

Same assay, conditions: 10 µM unless noted

Structure (SMILES)	growth
Clc1ccc(CNc2ccc3nc(CCC4CCCCC4)[nH]c3c2)cc1	46.7% (inactive)
CN(C)c1ccc2nc3ccc(=O)cc-3sc2c1	29.7% (inactive) and 33% (inactive)
CN1CCN(c2ccc(/C=C/C(=O)c3ccc(O)cc3)cc2)CC1	93.1% (inactive)
Cc1nc2sc(C(=O)Nc3cccc4ncccc34)c(N)c2cc1C(C)O (stereo not given)	72.9% (inactive)
Cc1oc2c(Cc3ccc(NC(=O)c4ccc(Cl)cc4)cc3)ncnc2c1C(=O)NO	97.7% (inactive)
COc1cc(OC)cc(-c2ccc(-c3ccc(C(=N)N)cn3)s2)c1	69.1% (inactive)
O=C(NCc1cccnc1)/C(=C\c1ccc(Br)cc1)S(=O)(=O)c1ccccc1	-0.986% (active)
O=C1/C(=C/c2ccc(F)c(F)c2)CN(C(=O)C(Cl)Cl)C/C1=C\c1ccc(F)c(F)c1	-85.2% (active)
CCOC(=O)N(O)c1ccc(/C=C/c2ccccc2)cc1	55% (inactive) and 67.5% (inactive)
c1ccc(-c2cc(-c3cc(-c4ccccc4)on3)no2)cc1	128% (inactive)
Cc1nc2sc(C(=O)Nc3cccc(Cl)c3C)c(N)c2cc1C(O)c1ccccc1 (stereo not given)	19.6% (inactive)
CC(C)(C)c1cc(NC(=O)Nc2ccc(-c3cn4c(n3)sc3cc(OCCN5CCOCC5)ccc34)cc2)no1	22.8% (inactive) and 15.2% (inactive)
Cc1ccc(/C=C(\C#N)c2cc3ccccc3[nH]2)cc1	71.1% (inactive)
Nc1nc(Cl)nc2c1ncn2C1OC(CO)C(O)C1O (stereo not given)	65.6% (inactive) and 67.5% (inactive)
Cc1cc(N2CCCCC2)nc(NCc2cc(Nc3ccnc4cc(Cl)ccc34)ccc2F)n1	17.4% (inactive)
COC(=O)c1nc(-c2ccc(C)cc2)oc1Sc1ccc(C)cc1	78.4% (inactive)
COc1ccc(C(=O)c2ccc(OC)c(OC)c2OC)cc1	35.5% (inactive) and 32.9% (inactive)
CN1CCN(CCNC(=O)c2cccc(CN3c4cccc5c4C(=Cc4cccnc43)N(C)C5=O)c2)CC1	39.6% (inactive)
O=C(CC1(O)C(=O)Nc2ccc(Br)cc21)c1ccc(Cl)cc1 (stereo not given)	81.6% (inactive)

Structure (SMILES)	growth
COc1cc(Nc2nc3ccccc3cc2C(=O)Nc2ccc(F)c(F)c2)cc(OC)c1OC	10.7% (inactive)
O=C1Nc2ccccc2/C1=C/c1cccn1CCCCCn1c2ccccc2c(=O)c2ccccc21	42% (inactive)
O=c1c2c([nH]c3ccccc13)CCCC2	85.3% (inactive) and 57.9% (inactive)
COc1ccc2c(c1)oc1c(C)c3c(c(C)c12)C(=O)N(Nc1ccccc1)C3=O	109% (inactive)
[2H]C([2H])([2H])Oc1cccc(/C=C/C(=O)/C=C(/C=C/c2cccc(OC([2H])([2H])[2H])c2OC([2H])([2H])[2H])OB(F)F)c1OC([2H])([2H])[2H]	74.3% (inactive)
COc1ccc(S(=O)(=O)Nc2cc(Sc3cccc4cccnc34)c(O)c3ccccc23)cc1	26.3% (inactive)
O=C(c1ccc(Nc2nccc(NCCCNc3ccnc4cc(Cl)ccc34)n2)cc1)N1CCCCC1	36.5% (inactive)
COc1ccc(-c2csc(NC(=O)CN3CCN(CCO)CC3)n2)cc1NS(=O)(=O)c1cccc2c(N(C)C)cccc12	72.7% (inactive)
CCN1CCN(CC(=O)Nc2nc3ccc(NCc4ccc(C)cc4)cc3s2)CC1	56% (inactive)
COC(=O)/C=C1/SC(N2N=C(c3cccs3)CC2c2ccc(F)cc2)=NC1=O (stereo not given)	64.5% (inactive)
CN1C(=O)N(C)C2(c3ccccc3)N(CC(=O)Nc3ccccc3O)C(=O)NC12c1ccccc1 (stereo not given)	90.3% (inactive)
O=C(/C=C/c1ccc(Cl)s1)c1ccc(Cl)s1	92.6% (inactive) and 105% (inactive)
C=C1CCC2C3(C)COC(c4ccc(NC(C)=O)cc4)OC3CCC2(C)C1C/C=C1/C(=O)OCC1O (stereo not given)	42.2% (inactive)
N=C(N)SCc1c2ccccc2c(CSC(=N)N)c2ccccc12	61.8% (inactive)
BrC1=C(Br)C(Br)(Br)C(Br)=C1Br	84.6% (inactive)
C=C(C)[C@@H]1CC[C@]2(C(=O)O)CC[C@]3(C)[C@H](CC[C@@H]4[C@@]5(C)CCC(N)C(C)(C)[C@@H]5CC[C@]43C)[C@@H]12 (stereo not given in full)	66.5% (inactive)
N#C/C(=C\c1ccc(Br)cc1)n1nnc2c(F)cccc21	4.26% (active)
CCOC(=O)c1c(-c2ccc(C)cc2)c(C#N)c(=O)n(-c2cccc(C(F)(F)F)c2)c1N	110% (inactive)
Brc1ccc(/C=C(/C2=NCCN2)n2ccc3ccccc32)cc1	45% (inactive)

Same assay, conditions: 100 µM

Structure (SMILES)	growth
CCN(Cc1ccccc1)c1ccc(/C=C2\COc3ccccc3C2=O)cc1	26.5% (inactive)
